Records with an inconclusive call do not appear. The source made the active and inactive calls. Unless noted, calls follow the shape of the full dose curve.
Assay: qHTS assay to identify small molecule agonists of H2AX - cell viability counter screen (AID 1224847); also: top concentration of the series differs between compounds; nearly all actives have a fitted effect of over 30% in size
Conditions: CHO-K1 viability, CellTiter-Glo luminescence, 3 h; series mostly up to 154 µM; activity change, negative = cytotoxicity: at the top concentration
Procedure, shortened: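 Wild-type CHO-K1 cells (10% FBS medium) were plated overnight at 37C, exposed to compounds at 15 concentrations for 3 hr at 37C (0.76% DMSO final), and viability was read as CellTiter-Glo luminescence after 30 min at room temperature.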
In the case of `Cc1cccc(C)c1NC(=O)CN1CCCCCC1`, the “activity change, negative = cytotoxicity” value was 7.89% [at 70.9 µM] (inactive).
For `OCCN(CCO)CCN(CCO)CCO`, the “activity change, negative = cytotoxicity” value was 9.89% (inactive).
In the case of `CCOC(=O)NCCC[Si](OCC)(OCC)OCC`, the “activity change, negative = cytotoxicity” value was 3.3% (inactive).
With `O=C(CCCl)NCc1ccccc1` the “activity change, negative = cytotoxicity” value was -0.18% [at 70.9 µM] (inactive).
With `O=c1[nH]cnc2c1ncn2[C@@H]1O[C@H](CO)[C@@H](O)[C@H]1O` the “activity change, negative = cytotoxicity” value was 14.4% [at 70.9 µM] (inactive).
With `C=CC1CO1` (stereo unspecified) the “activity change, negative = cytotoxicity” value was -0.173% (inactive).
For `C[C@]12C(=O)OC(=O)[C@H]1[C@H]1C=C[C@@H]2C1`, the “activity change, negative = cytotoxicity” value was 0.703% (inactive).
In the case of `NNS(=O)(=O)c1ccc(Oc2ccc(S(=O)(=O)NN)cc2)cc1`, the “activity change, negative = cytotoxicity” value was 10.5% (inactive).
In the case of `CN1CCN(C2=Nc3cc(F)ccc3Cc3ccccc32)CC1`, the “activity change, negative = cytotoxicity” value was -1.06% [at 70.9 µM] (inactive).
With `Cc1cn([C@@H]2O[C@H](CO)[C@@H](O)[C@@H]2F)c(=O)[nH]c1=O` the “activity change, negative = cytotoxicity” value was 0.0684% [at 70.9 µM] (inactive).
For `CCCc1c2oc(C(=O)O)cc(=O)c2cc2c(=O)cc(C(=O)O)n(CC)c12`, the “activity change, negative = cytotoxicity” value was 4.8% [at 70.9 µM] (inactive).
With `Cc1ncc(CO)c(CN)c1O` the “activity change, negative = cytotoxicity” value was 1.27% [at 70.9 µM] (inactive).
For `NC1=NCC2c3ccccc3Cc3ccccc3N12` (stereo unspecified), the “activity change, negative = cytotoxicity” value was -11% [at 70.9 µM] (inactive).
In the case of `FC(F)(F)C(Cl)(Cl)Cl`, the “activity change, negative = cytotoxicity” value was 4.04% (inactive).
In the case of `CCCOCCC`, the “activity change, negative = cytotoxicity” value was -0.342% (inactive).
For `Cc1cc2c(s1)Nc1ccccc1N=C2N1CCN(C)CC1`, the “activity change, negative = cytotoxicity” value was -3.46% [at 70.9 µM] (inactive).
For `CCC(=O)Nc1ccc(O)cc1`, the “activity change, negative = cytotoxicity” value was 5.18% [at 70.9 µM] (inactive).
For `CCC/C=C/CO`, the “activity change, negative = cytotoxicity” value was 0.433% (inactive).
In the case of `C[C@@H]1CN(c2c(F)c(F)c3c(=O)c(C(=O)O)cn(C4CC4)c3c2F)C[C@H](C)N1`, the activity change, negative = cytotoxicity was 5.9% [at 31.6 µM] (inactive).
In the case of `CCOC(=O)c1cc(=O)c2c(OCC(COc3cccc4oc(C(=O)OCC)cc(=O)c34)OC(=O)[C@@H](N)CCCCN)cccc2o1`, the “activity change, negative = cytotoxicity” value was -2.76% [at 70.9 µM] (inactive).
In the case of `CCc1cc2cc(OC)c(OC)cc2c(Cc2ccccc2)n1`, the “activity change, negative = cytotoxicity” value was -2.77% [at 70.9 µM] (inactive).
In the case of `O=C(O)[C@@H]1CSCN1`, the “activity change, negative = cytotoxicity” value was -0.76% [at 70.9 µM] (inactive).
For `COC(=O)c1ccc2cc(C(=O)OC)ccc2c1`, the activity change, negative = cytotoxicity was 2.5% [at 31.6 µM] (inactive).
For `Cc1ccccc1C(=O)Nc1ccc(C(=O)N2CCCC(O)c3cc(Cl)ccc32)c(C)c1` (stereo unspecified), the “activity change, negative = cytotoxicity” value was -0.31% [at 70.9 µM] (inactive).
For `CCOC(=O)C(Br)c1ccccc1` (stereo unspecified), the “activity change, negative = cytotoxicity” value was -2.92% (inactive).
For `Cc1ccc([N+](=O)[O-])c(N)c1`, the “activity change, negative = cytotoxicity” value was -4.29% (inactive).
With `C1CCOC1` the “activity change, negative = cytotoxicity” value was -1.58% (inactive).
With `CCCCCCCCCCCCCCCCOP(=O)([O-])OCC[N+](C)(C)C` the “activity change, negative = cytotoxicity” value was -3.85% [at 70.9 µM] (inactive).
With `O=C1CCC(C2CCCCC2)CC1` the “activity change, negative = cytotoxicity” value was 4.69% (inactive).
With `CCCCCCCCOC(=O)CCCCCCCCC(=O)OCCCCCCCC` the “activity change, negative = cytotoxicity” value was 5.34% (inactive).
With `CCCCCCn1c(=O)c2c(ncn2C)n(C)c1=O` the “activity change, negative = cytotoxicity” value was -1.08% [at 70.9 µM] (inactive).
In the case of `CN(C)Cc1ccccc1`, the “activity change, negative = cytotoxicity” value was -0.0489% (inactive).
In the case of `Cc1c(N)cccc1N`, the “activity change, negative = cytotoxicity” value was 0.243% (inactive).
With `N#Cc1ccc(C(c2ccc(C#N)cc2)n2cncn2)cc1` the “activity change, negative = cytotoxicity” value was 1.69% [at 70.9 µM] (inactive).
With `O=CCCc1ccccc1` the “activity change, negative = cytotoxicity” value was 1.74% (inactive).
With `CCN(CC)CC1CCCCN1CC(=O)N1c2ccccc2C(=O)Nc2cccnc21` (stereo unspecified) the “activity change, negative = cytotoxicity” value was -2.64% [at 70.9 µM] (inactive).
For `Cc1ccsc1C(=CCCN1CCC[C@@H](C(=O)O)C1)c1sccc1C`, the “activity change, negative = cytotoxicity” value was 0.792% [at 70.9 µM] (inactive).
In the case of `FC(F)(F)c1ccccc1`, the “activity change, negative = cytotoxicity” value was 0.445% (inactive).
For `O=S(=O)(O)C(F)(F)F`, the “activity change, negative = cytotoxicity” value was 0.639% (inactive).

Assay: qHTS assay to identify small molecule antagonists of the estrogen related receptor (ERR) signaling pathway from Tox21 library (AID 1224848; active = well fitted inhibition curve with a large enough effect in the repeat runs; also: nearly all actives have a fitted effect of over 50% in size)
Conditions: ERR reporter cell line, luciferase antagonist mode, 18 h; series mostly up to 92.4 µM; activity, negative = inhibition: at the top concentration
Procedure, shortened: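 Cells: ERR line, 2,000/well; 6 h preincubation 37 C/5% CO2. Cpd in DMSO via pin tool; 18 h, 37 C. ONE-Glo, 30 min RT, luminescence.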
For `Cc1cccc(C)c1NC(=O)CN1CCCCCC1`, the “activity, negative = inhibition” value was 0.817% [at 42.5 µM] (inactive).
For `OCCN(CCO)CCN(CCO)CCO`, the “activity, negative = inhibition” value was 0.235% (inactive).
In the case of `CCOC(=O)NCCC[Si](OCC)(OCC)OCC`, the “activity, negative = inhibition” value was -14.3% (inactive).
For `O=C(CCCl)NCc1ccccc1`, the “activity, negative = inhibition” value was 8.24% [at 42.5 µM] (inactive).
With `O=c1[nH]cnc2c1ncn2[C@@H]1O[C@H](CO)[C@@H](O)[C@H]1O` the “activity, negative = inhibition” value was 4.87% [at 42.5 µM] (inactive).
In the case of `C[C@]12C(=O)OC(=O)[C@H]1[C@H]1C=C[C@@H]2C1`, the “activity, negative = inhibition” value was 0.632% (inactive).
In the case of `NNS(=O)(=O)c1ccc(Oc2ccc(S(=O)(=O)NN)cc2)cc1`, the “activity, negative = inhibition” value was -22.3% (inactive).
For `CN1CCN(C2=Nc3cc(F)ccc3Cc3ccccc32)CC1`, the “activity, negative = inhibition” value was 1.33% [at 42.5 µM] (inactive).
For `CCCc1c2oc(C(=O)O)cc(=O)c2cc2c(=O)cc(C(=O)O)n(CC)c12`, the “activity, negative = inhibition” value was 2.18% [at 42.5 µM] (inactive).
In the case of `Cc1ncc(CO)c(CN)c1O`, the “activity, negative = inhibition” value was 7.7% [at 42.5 µM] (inactive).
For `Cc1cc2c(s1)Nc1ccccc1N=C2N1CCN(C)CC1`, the “activity, negative = inhibition” value was -3.59% [at 42.5 µM] (inactive).
For `C[C@@H]1CN(c2c(F)c(F)c3c(=O)c(C(=O)O)cn(C4CC4)c3c2F)C[C@H](C)N1`, the activity, negative = inhibition was 2.94% [at 19 µM] (inactive).
With `CCOC(=O)c1cc(=O)c2c(OCC(COc3cccc4oc(C(=O)OCC)cc(=O)c34)OC(=O)[C@@H](N)CCCCN)cccc2o1` the “activity, negative = inhibition” value was 13% [at 42.5 µM] (inactive).
In the case of `CCc1cc2cc(OC)c(OC)cc2c(Cc2ccccc2)n1`, the “activity, negative = inhibition” value was -21.4% [at 42.5 µM] (inactive).
In the case of `COC(=O)c1ccc2cc(C(=O)OC)ccc2c1`, the activity, negative = inhibition was 23.9% [at 19 µM] (inactive).
In the case of `Cc1ccc([N+](=O)[O-])c(N)c1`, the “activity, negative = inhibition” value was -7.22% (inactive).
With `C1CCOC1` the “activity, negative = inhibition” value was 2.61% (inactive).
In the case of `CCCCCCCCCCCCCCCCOP(=O)([O-])OCC[N+](C)(C)C`, the “activity, negative = inhibition” value was 20.7% [at 42.5 µM] (inactive).
In the case of `O=C1CCC(C2CCCCC2)CC1`, the “activity, negative = inhibition” value was -15.9% (inactive).
In the case of `CCCCCCCCOC(=O)CCCCCCCCC(=O)OCCCCCCCC`, the “activity, negative = inhibition” value was 6.29% (inactive).
With `CCCCCCn1c(=O)c2c(ncn2C)n(C)c1=O` the “activity, negative = inhibition” value was -2.96% [at 42.5 µM] (inactive).
With `CCN(CC)CC1CCCCN1CC(=O)N1c2ccccc2C(=O)Nc2cccnc21` (stereo unspecified) the “activity, negative = inhibition” value was 15.3% [at 42.5 µM] (inactive).
With `FC(F)(F)c1ccccc1` the “activity, negative = inhibition” value was 2.11% (inactive).
In the case of `O=S(=O)(O)C(F)(F)F`, the “activity, negative = inhibition” value was 6.38% (inactive).

Assay: qHTS assay to identify small molecule agonists of the estrogen related receptor (ERR) signaling pathway from Tox21 library (AID 1224849); also: nearly all actives have a fitted effect of over 15% in size
Conditions: ERR reporter cell line, ONE-Glo luciferase, 18 h; at 92.4 µM (top of the series) unless noted
Procedure, shortened: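 We plated ERR reporter cells, waited 6 h, added compounds in DMSO by pin tool and incubated them 18 h at 37 C. ONE-Glo was then added and luminescence read after 30 min.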
In the case of `CN1CCN(C2=Nc3cc(F)ccc3Cc3ccccc32)CC1`, the activity change, positive = activation was 0.425% [at 42.5 µM] (inactive).
For `Cc1ccccc1C(=O)Nc1ccc(C(=O)N2CCCC(O)c3cc(Cl)ccc32)c(C)c1` (stereo unspecified), the activity change, positive = activation was -27% [at 42.5 µM] (inactive).
For `O=CCCc1ccccc1`, the activity change, positive = activation was 7.2% (inactive).
% is scaled to controls: 0 for no effect and ±100 for the full control effect.
